Drawing on PubChem BioAssay AID2061166 (Soto Lab, Mitchell Center for Alzheimers Disease and …, 2025), this text covers inhibition for 32 compounds.

The assay deals with Microtubule-associated protein tau (Homo sapiens) (UniProt P10636). In words: blockers of AD brain-seeded tau fibril growth – biochemical, seed amplification, ThT fluorescence, primary screen (AID 2061166). The following applies: Recombinant tau seeded by AD brain, ThT fluorescence AUC; at 100 µM; hits give high values.

Unmarked numbers belong to inactive results. The source made the active and inactive calls.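 The calls were made as follows: active = mean tau seeding fluorescence area under 1% of vehicle, meaning inhibition above a set limit; inactive = the rest.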

Chain of Microtubule-associated protein tau (Homo sapiens) (P10636 whole entry, looked up): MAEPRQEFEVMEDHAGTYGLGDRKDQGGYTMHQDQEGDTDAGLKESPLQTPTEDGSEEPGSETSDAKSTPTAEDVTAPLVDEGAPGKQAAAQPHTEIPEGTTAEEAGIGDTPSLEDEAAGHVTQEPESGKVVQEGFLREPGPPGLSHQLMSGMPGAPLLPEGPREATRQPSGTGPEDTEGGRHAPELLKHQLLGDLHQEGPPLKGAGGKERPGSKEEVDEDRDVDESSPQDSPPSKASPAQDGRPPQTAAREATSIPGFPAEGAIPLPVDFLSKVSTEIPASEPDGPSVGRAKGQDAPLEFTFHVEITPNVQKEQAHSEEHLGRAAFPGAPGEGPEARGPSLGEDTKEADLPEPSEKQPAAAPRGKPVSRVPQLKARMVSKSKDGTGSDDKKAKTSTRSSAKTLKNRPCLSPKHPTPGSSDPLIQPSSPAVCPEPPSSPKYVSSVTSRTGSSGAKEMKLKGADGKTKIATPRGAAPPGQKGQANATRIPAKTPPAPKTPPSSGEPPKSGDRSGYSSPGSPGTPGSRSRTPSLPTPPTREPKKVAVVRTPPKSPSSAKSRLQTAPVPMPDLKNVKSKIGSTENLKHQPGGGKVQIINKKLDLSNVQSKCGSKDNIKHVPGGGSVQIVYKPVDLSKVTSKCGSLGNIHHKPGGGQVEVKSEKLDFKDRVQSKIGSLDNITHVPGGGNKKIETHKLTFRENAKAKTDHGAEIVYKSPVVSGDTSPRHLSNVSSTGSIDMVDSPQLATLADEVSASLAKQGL

As for `NC(=O)c1cn(Cc2c(F)cccc2F)nn1`, the inhibition was -11.5%.

`Nc1c2c(nc3ccccc13)CCCC2`: the inhibition is 20.6%.

For the compound `C[N+](C)(C)CCO`, the inhibition was 13.4%.

As to `CCc1cc(C(N)=S)ccn1`, the inhibition is 40.9%.

As for `O=C(CCCCCCC(=O)Nc1ccccc1)NO`, the inhibition was -65.2%.

`COC1CC2CCC(C)C(O)(O2)C(=O)C(=O)N2CCCCC2C(=O)OC(C(C)CC2CCC(OCCO)C(OC)C2)CC(=O)C(C)/C=C(\C)C(O)C(OC)C(=O)C(C)CC(C)/C=C/C=C/C=C/1C` (configuration not stated): the inhibition is 19.2%.

In the case of `O=c1c(O)c(-c2cc(O)c(O)c(O)c2)oc2cc(O)cc(O)c12`, the inhibition was 95.3%.

Consider `COc1ccc(Cl)cc1C(=O)NCCc1ccc(S(=O)(=O)NC(=O)NC2CCCCC2)cc1`, for which the inhibition is -30.9%.

For `OC(CCN1CCCCC1)(c1ccccc1)C1CCCCC1` (configuration not stated), the inhibition was 21.7%.

On to `CN1CC(C(=O)NC2(C)OC3(O)C4CCCN4C(=O)C(Cc4ccccc4)N3C2=O)CC2c3cccc4[nH]cc(c34)CC21` (configuration not stated), for which the inhibition is 34.2%.

`Nc1cccc2c1C(=O)N(C1CCC(=O)NC1=O)C2=O` (configuration not stated): the inhibition was 16.4%.

Regarding `CN(C)c1ccc(C=CC=O)cc1`, the inhibition was 37.8%.

`O=c1c(-c2ccc(O)cc2)coc2cc(O)cc(O)c12`: the inhibition is -59.4%.

Take `CC(=O)Oc1cc(C(F)(F)F)ccc1C(=O)O`: the inhibition is 27%.

Turning to `C#Cc1cccc(Nc2ncnc3cc4c(cc23)OCCOCCOCCO4)c1`, the inhibition was -14.6%.

Consider `CCC1(O)C(=O)OCc2c1cc1n(c2=O)Cc2cc3c(CN(C)C)c(O)ccc3nc2-1` (configuration not stated), for which the inhibition is 91.5%.

`CCC(C(=O)O)c1ccc(N2Cc3ccccc3C2=O)cc1` (configuration not stated): the inhibition is 26.9%.

In the case of `CCN(CC)CCNC(=O)c1c(C)[nH]c(/C=C2\C(=O)Nc3ccc(F)cc32)c1C`, the inhibition is 98.6%.

Consider `CNC(=O)c1cc(Oc2ccc(NC(=O)Nc3ccc(Cl)c(C(F)(F)F)c3)cc2)ccn1`, for which the inhibition was -11%.

Regarding `O=C(OC1CC2CCC(C1)[N+]21CCCC1)C(O)(c1ccccc1)c1ccccc1` (configuration not stated), the inhibition is 16.5%.

For the compound `C=CCc1ccc(O)c(-c2ccc(O)c(CC=C)c2)c1`, the inhibition is 93.5%.

Regarding `CC(=O)NC(CS)C(=O)O` (configuration not stated), the inhibition is 5.01%.

As for `COC1C(=O)C2(C)C(OC)CC3OCC3(OC(C)=O)C2C(OC(=O)c2ccccc2)C2(O)CC(OC(=O)C(O)C(NC(=O)OC(C)(C)C)c3ccccc3)C(C)=C1C2(C)C` (configuration not stated), the inhibition is 10.4%.

`CC1(O)Cc2oc3cc(O)c(O)c(C(=O)O)c3c(=O)c2CO1` (configuration not stated): the inhibition is 33.4%.

As to `Nc1ccc(S(=O)(=O)c2ccc(N)cc2)cc1`, the inhibition was 26.5%.

In the case of `Oc1ccc(/C=C/c2cc(O)cc(O)c2)cc1`, the inhibition was 16.9%.

In the case of `CN(C)CCCN1c2ccccc2Sc2ccccc21`, the inhibition is 13.2%.

With `CNc1ccc2nc3ccc(=[N+](C)C)cc-3sc2c1`, the inhibition was 100% (active).

For `C[N+](C)=c1ccc2nc3ccc(N)cc3sc-2c1`, the inhibition was 100% (active).

For `NS(=O)(=O)Cc1noc2ccccc12`, the inhibition was 18.2%.

As to `C#CCC(Cc1cnc2nc(N)nc(N)c2n1)c1ccc(C(=O)NC(CCC(=O)O)C(=O)O)cc1` (configuration not stated), the inhibition was -3.35%.

Take `Brc1cccc(-c2cc(-c3ccc4c(c3)OCO4)[nH]n2)c1`: the inhibition was -25.9%.

What is called inhibition is the relative decrease from the control value, in per cent.
